Tau fluor counter – Counterscreen qHTS for Inhibitors of Tau Fibril Formation, Fluorescence Polarization | 280,000 compounds, 0.93% hits | Potency, µM (doses to about 57.7 µM), for the others: top-dose activity change, negative = decrease | tau K18 P301L Alexa594 fluorescence, heparin fibrillization | AID 1463, 2008; also: potency is read from the fitted curve at half-maximal effect; nearly all actives have a fitted effect of over 55% in size
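Human tau K18 P301L (15 uM unlabeled, 0.24 uM Alexa 594-labeled) in 100 mM sodium acetate pH 7 with 20 uM heparin, 6 hr at 37 C. ThT 30 uM added, 1 hr ambient; Alexa 594 FP and total fluorescence read at 555/632 nm.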
Sfp inh – qHTS Assay for Inhibitors of Bacillus subtilis Sfp phosphopantetheinyl transferase (PPTase). Potency, µM, for the others: largest response in the series, negative = inhibition, actives largely listed as inhibitors. Biochemical Sfp PPTase activity, qHTS. 310,000 compounds, 3.5% hits. AID 1490, 2009. 4'-phosphopantetheinyl transferase ffp (Bacillus subtilis), Q9F4F7;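 also: the enzyme is Sfp with the accession as filed and its product quenches rhodamine fluorescence; potency is read from the fitted curve at half-maximal effect; 0% = enzyme reaction without inhibitor and -100% = no enzyme wells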
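Buffer: 50 mM Hepes-Na pH 7.6, 10 mM MgCl2, 0.01% Nonidet P-40, 0.01% BSA. Enzyme 15 nM, pre-exposed to compound 15 min; substrates then added and fluorescence change tracked over 30 min.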
Tau ThT inhib – qHTS for Inhibitors of Tau Fibril Formation, Thioflavin T Binding; Microtubule-associated protein tau (Homo sapiens), P10636; recombinant tau K18 P301L (four-repeat tau fragment), heparin-induced fibrillization, ThT fluorescence; Potency, µM (highest dose often 57.4 µM), without a hit: at the top dose activity, negative = inhibition, usual class: inhibitors; 270,000 compounds, 2.1% hits; AID 1460, 2008; also: potency is read from the fitted curve at half-maximal effect; nearly all actives have a fitted effect of over 55% in size
Target sequence (P10636 561-689 P618L limits assumed): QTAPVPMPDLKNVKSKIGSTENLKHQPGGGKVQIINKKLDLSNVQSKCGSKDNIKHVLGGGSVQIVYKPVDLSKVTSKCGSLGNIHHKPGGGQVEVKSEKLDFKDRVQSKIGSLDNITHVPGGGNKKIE
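K18 P301L tau (15 uM + 0.24 uM Alexa 594-tagged), heparin 20 uM, NaOAc pH 7, 6 h 37 C; ThT 30 uM, 1 h RT, ex 450/em 510 nm.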
G9a inh – qHTS Assay for Inhibitors of Histone Lysine Methyltransferase G9a. Histone-lysine N-methyltransferase EHMT2 (Homo sapiens), Q96KQ7. G9a H3K9 monomethylation, AlphaScreen, 2 h. Potency, µM (highest dose often 102 µM), inactives show at the highest dose activity, negative = inhibition, usual class: inhibitors. 350,000 compounds, 8.8% hits; also: potency is read from the fitted curve at half-maximal effect; nearly all actives have a fitted effect of over 75% in size
Target sequence (Q96KQ7 913-1193 limits assumed): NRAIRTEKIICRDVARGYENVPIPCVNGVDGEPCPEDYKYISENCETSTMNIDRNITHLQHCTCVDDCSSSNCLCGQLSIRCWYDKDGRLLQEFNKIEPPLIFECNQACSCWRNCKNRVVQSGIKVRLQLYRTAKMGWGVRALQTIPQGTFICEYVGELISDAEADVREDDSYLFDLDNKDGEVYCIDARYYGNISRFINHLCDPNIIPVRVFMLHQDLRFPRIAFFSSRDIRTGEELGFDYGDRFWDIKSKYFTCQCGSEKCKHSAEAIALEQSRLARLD
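G9a (20 nM) preincubated 15 min RT with compounds, then 500 nM biotinylated H3K9 peptide and 20 uM SAM added; 2 h RT reaction. Monomethyl-H3K9 product detected by AlphaScreen with anti-H3K9me1 antibody, streptavidin donor and anti-rabbit IgG acceptor beads.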
Coupling enz – qHTS Assay for Inhibitors of Fructose-1,6-bisphosphate Aldolase from Giardia Lamblia: Coupling assay counterscreen | coupling enzyme system counterscreen, AmpLite Red fluorescence | activity change, negative = inhibition, % at 58.2 µM, hits read low | 290,000 compounds, 0.67% hits | AID 2472, 2010; in the data active = activity change below about -30%
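Fluorescence at 525 nm excitation and 598 nm emission measured inhibition of the coupled detection system without aldolase. Compounds (at 57.5 uM final) were preincubated 10 min at room temperature with coupling enzyme reagent before a 20 min substrate/AmpLite Red step.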
Tau FP inhib – qHTS for Inhibitors of Tau Fibril Formation, Fluorescence Polarization | Microtubule-associated protein tau (Homo sapiens), P10636 | 280,000 compounds, 0.39% hits | Potency, µM (series often up to 57.7 µM), for inactives: at the top dose activity, negative = inhibition, most hits filed as inhibitors | K18 P301L tau heparin fibrillization, Alexa594 FP, 6 h | AID 1468, 2008; also: potency is read from the fitted curve at half-maximal effect; nearly all actives have a fitted effect of over 55% in size
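Read-out: fluorescence polarization of Alexa 594-labeled tau (0.24 uM), 555 nm excitation, 632 nm emission. Mixtures held 15 uM unlabeled K18 P301L, compound and 20 uM heparin, pH 7 acetate buffer, incubated 6 hr at 37 C.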
The depositor's hits bear a star; [ ] = remark or other dose. In the library only some 11% were active in any assay of this set; here they are far more common. Unless noted, calls follow the shape of the dose curve; as a rule, active = well fitted curve in the direction sought with a large enough effect; inconclusive = small, poorly fitted or top-dose-only effect, or another doubt; inactive = no such curve, though single readings can be large; an effect the other way counts as inactive or inconclusive. Unless noted, % is scaled to controls: 0 for no effect and ±100 for the full control effect.

For CC1CCCN(CCSc2ccc(Cl)cc2)C1 (stereo not drawn) the results were Tau fluor counter 0.9%, Sfp inh 5.2%, Tau ThT inhib -5.9%, G9a inh 11.2µM*, Coupling enz 2.0 and Tau FP inhib 6.6%.
CC1CCCCN1C(=O)COC(=O)c1cc([N+](=O)[O-])ccc1N1CCOCC1 (stereo not drawn) was read as G9a inh 44.7µM*.
For O=C(O)CCc1ccc(-c2ccc(Cl)cc2)n1CCC(=O)O the results were Tau fluor counter -5.2%, Sfp inh -13.9%, Tau ThT inhib -16.5%, G9a inh 0.8%[59 µM], Coupling enz 6.1 and Tau FP inhib -1.7%.
For O=Cc1ccc(-n2cc(C=O)c3ccccc32)cc1 the results were Tau fluor counter -1.8%, Sfp inh -27.1%, Tau ThT inhib -17.7%, G9a inh -4.0%, Coupling enz 0.0 and Tau FP inhib -4.4%.
For Cc1ccc(/C=C2/NC(=O)N(Cc3ccccc3)C2=O)s1 the results were Tau fluor counter -11.5%, Sfp inh 50.1µM*, Tau ThT inhib -10.5%, G9a inh inconclusive, Coupling enz 2.0 and Tau FP inhib 2.3%.
`CCSc1cc(C2C(C(=O)OC)=C(C)NC3=C2C(=O)CCC3)c(C)o1` (stereo not drawn) gave Tau fluor counter -3.6%, Sfp inh -19.3%, Tau ThT inhib -11.4%, G9a inh 7.08µM*, Coupling enz -0.5 and Tau FP inhib -9.9%.
`O=C(O)C1CCCCC1C(=O)N1CCCC1` (stereo not drawn) gave Tau fluor counter -10.3%, Sfp inh 27.2%, Tau ThT inhib -13.4%, G9a inh 7.2%, Coupling enz -1.6 and Tau FP inhib -13.6%.
`CCOc1cc(/C=C/c2ccc3cccc([N+](=O)[O-])c3n2)ccc1OCC(=O)N(C)C` gave Tau fluor counter -23.5%, Sfp inh -10.6%, Tau ThT inhib 7.08µM*, G9a inh 35.5µM*, Coupling enz 0.6 and Tau FP inhib 5.3%.
`COc1cc(/C=N/NC(=O)CCN2CCN(C(c3ccccc3)c3ccccc3)CC2)ccc1O` gave Tau fluor counter inconclusive, Sfp inh inconclusive, Tau ThT inhib -16.8%, G9a inh 79.4µM*, Coupling enz 4.7 and Tau FP inhib inconclusive.
For COc1ccc(NC(=O)N2c3ccc(OC)cc3C(C)=CC2(C)C)cc1 the results were Tau fluor counter inconclusive, Sfp inh 20µM*, Tau ThT inhib 31.6µM*, G9a inh 50.1µM*, Coupling enz -36.3* and Tau FP inhib inconclusive.
Screening Cc1ccc(S(=O)(=O)N2CCN(Cc3csc(C)n3)CC2)cc1 returned Sfp inh 9.5% and G9a inh inconclusive.
`CCN1CCN(Cc2ccc(NC(=O)c3cc(NC(=O)c4cc(-c5ccc(OC)cc5)n[nH]4)cc(OC)c3)cc2C(F)(F)F)CC1` gave Tau fluor counter inconclusive, Sfp inh inconclusive, Tau ThT inhib inconclusive, G9a inh inconclusive, Coupling enz 0.4 and Tau FP inhib 28.2µM*.
`CC(=O)N1c2ccc(S(=O)(=O)N3CCC(C(=O)Nc4cccc(Cl)c4)CC3)cc2CC1C` (stereo not drawn) gave Sfp inh 9.2%, G9a inh 28.1%[59 µM] and Coupling enz -1.2.
Cc1cccc(-c2noc(-c3ccc(N4CCN(C)CC4)c([N+](=O)[O-])c3)n2)c1 was read as Tau fluor counter -21.9%, Tau ThT inhib -0.7%, G9a inh -27.2%[59 µM] and Tau FP inhib -8.9%.
For Nc1ccc2nc(CCCCCCCCc3nc4ccc(N)cc4[nH]3)[nH]c2c1 the results were Tau fluor counter inconclusive, Sfp inh -0.9%, Tau ThT inhib inconclusive, G9a inh 31.6µM*, Coupling enz -9.7 and Tau FP inhib 17.1%.
For O=C(CSc1nnc2n1CCCN2)c1ccc([N+](=O)[O-])cc1 the results were Tau fluor counter -9.2%, Sfp inh -11.5%, Tau ThT inhib inconclusive, G9a inh 39.8µM*, Coupling enz 1.6 and Tau FP inhib 0.2%.
CCCCOC(=O)/C=C\C(=O)OCCCC was read as Tau fluor counter 2.1%, Sfp inh -2.3%, Tau ThT inhib 3.3%, G9a inh 24.4%[59 µM], Coupling enz -2.2 and Tau FP inhib -10.3%.
`CCOc1ccc(C(=O)Nc2nnc(C3=COCCO3)o2)cc1` gave Sfp inh 6.9%.
CCc1ccc2[nH]c(=O)c(C3C(C#N)=C(N)Oc4c3ccc3cccnc43)cc2c1 (stereo not drawn) was read as Tau fluor counter inconclusive, Sfp inh -26.0%, Tau ThT inhib inconclusive, G9a inh -4.0%[59 µM], Coupling enz -1.3 and Tau FP inhib -5.3%.
`Cc1ccc(NC(=O)Nc2nnc(SCC(=O)Nc3ccc(F)cc3F)s2)cc1` gave Tau fluor counter -6.6%, Tau ThT inhib 4.0%, G9a inh inconclusive and Tau FP inhib -20.5%.
`CCOC(=O)CN1CC23C=CC(O2)C(C(=O)NCc2ccc(F)cc2)C3C1=O` (stereo not drawn) gave Tau fluor counter -4.1%, Sfp inh 17.0%, Tau ThT inhib -8.0%, G9a inh 22.4µM*, Coupling enz 2.5 and Tau FP inhib -0.6%.
For COCCn1c(=O)c(-c2cccs2)nc2cnc(OCc3ccccc3)nc21 the results were Sfp inh 10.5%, G9a inh 5.9%[12.7 µM] and Coupling enz -2.0.
Screening COc1cc([N+](=O)[O-])ccc1NC(=O)CC1SC(=Nc2ccc(F)cc2)N(CCC2=CCCCC2)C1=O (stereo not drawn) returned Tau fluor counter inconclusive, Sfp inh 8.9%, Tau ThT inhib -10.0%, G9a inh 50.1µM*, Coupling enz -2.6 and Tau FP inhib -6.5%.
`COc1cc(OC)c(NC2=C(c3ccc(C(F)(F)F)cc3)C(=O)c3ccccc32)cc1Cl` gave Tau fluor counter inconclusive, Tau ThT inhib inconclusive, G9a inh inconclusive and Tau FP inhib -4.2%.
